About 83,000 compounds went through this panel and 20% of them were active in at least one assay; those are over-represented in the sample as a whole.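 Activity criterion: percent growth below 10, measured after cells in 96-well plates were exposed to a single compound concentration for 48 hours.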 Values without a mark were called inactive. Calls of active or inactive are those of the source.

This passage reports growth results from PubChem BioAssay (NCI).

Holding throughout (assay): NCI-60 one-dose screen, 48 h (100 = growth as untreated, 0 = no growth, -100 = all killed)
Conditions in all cases: 10 µM unless noted

Experiment [1] relates to DU-145 prostate.
Experiment [2] has as its system K-562 leukemia.
Experiment [3] has as its system MALME-3M melanoma.
Experiment [4] concerns MDA-MB-231 breast.
The subject of experiment [5] is RXF 393 renal.
In experiment [6] the test system is SF-268 CNS.
The test system of experiment [7] is SF-295 CNS.
The test system of experiment [8] is SF-539 CNS.
Experiment [9] concerns UACC-257 melanoma.
In experiment [10] the test system is M14 melanoma.
The subject of experiment [11] is HCT-15 colon.
Experiment [12] deals with HT29 colon.
The subject of experiment [13] is SNB-75 CNS.
Experiment [14] has as its system SNB-19 CNS.
Experiment [15] relates to U251 CNS.
Experiment [16] relates to PC-3 prostate.
Experiment [17] has as its system SK-MEL-5 melanoma.
In experiment [18] the test system is UACC-62 melanoma.
The test system of experiment [19] is LOX IMVI melanoma.
Experiment [20] deals with SK-MEL-28 melanoma.

In the case of `C=C(C)[C@@H]1CC[C@]2(C)[C@H](CC=C3[C@@H]4C[C@](C)(C(=O)N5CCN(C)CC5)CC[C@]4(C)CC[C@]32C)[C@@]1(C)CCC#N`, the growth in experiment [1] is 88.3%; in experiment [2], 23.4%; in experiment [3] it was 77%; in experiment [4], 85.9%; in experiment [5], 84.9%; in experiment [6] it was 72.5%. Moreover, the growth was 95% in [7]; 70.2% in experiment [8]; 51.4% in experiment [9]; 66.6% in [10]; 38.2% in experiment [11]; 33.2% in [12]. Further, the growth in experiment [13] was 79.1%; in experiment [14] it was 89.4%; in [15], 50%; in experiment [16] it was 30.6%; in experiment [17], 18.9%; in [18], 53.5%. Further, the growth in experiment [19] was 47.6%.

Take `COc1ccc(C(=O)c2cc(C)c(OC)c(C)c2)cc1OC(=O)CCl`: the growth in experiment [1] is 9.37% (active); in [2] it was 4.66% (active); in experiment [3], 63.1%; in experiment [4], 22.9%; in experiment [5] it was 37.7%; in experiment [6] it was 27.6%. For the same compound, the growth in experiment [7] was 11.8%; in [8], -26.1% (active); in [9] it was 56.8%; in experiment [10], 0.344% (active); in [11], 13.1%; in experiment [12] it was 13.3%. Further, the growth in [13] is 69.8%; in experiment [14], 30.8%; in experiment [15], 6.71% (active); in experiment [16] it was 25.9%; in experiment [17] it was -18.4% (active); in [18], 41.8%. The growth in experiment [19] is 18.9%; in experiment [20], 57.5%.

In the case of `c1ccc2c(Cc3csc4ccccc34)csc2c1`, the growth is 110% in experiment [1]; 23.8% in experiment [2]; 81.9% in experiment [3]; 94.9% in experiment [4]; 83.6% in [5]; 104% in [6]. The growth is 69.2% in experiment [7]; 91.4% in experiment [8]; 93.5% in experiment [9]; 67.7% in experiment [10]; 76.1% in experiment [11]; 76.2% in experiment [12]. Further, the growth in experiment [13] is 66.9%; in [14], 90.4%; in [15], 81.9%; in experiment [16], 85.2%; in experiment [17], 91%; in [18], 86.4%. Further, the growth is 84.3% in experiment [19] and 82.9% in [20].

Regarding `COC(=O)CNS(=O)(=O)c1ccc2c(c1)Cc1cc(S(=O)(=O)NCC(=O)OC)ccc1-2`, the growth in experiment [1] was 113%; in [2], 100%; in [3], 100%; in experiment [4] it was 105%; in experiment [5], 108%; in experiment [6], 102%. Moreover, the growth is 100% in [7]; 97.2% in experiment [8]; 97.6% in [9]; 103% in experiment [10]; 102% in experiment [11]; 112% in experiment [12]. The growth in experiment [13] was 91.6%; in experiment [14], 100%; in [15], 100%; in experiment [16], 92.9%; in experiment [17], 98.2%; in experiment [18], 93.3%. For the same compound, the growth in experiment [19] is 97%.

For the compound `O=c1[nH]cnc2nc[nH]c12`, the growth is 170% in experiment [1]; 49.3% in experiment [2]; 110% in [3]; 99% in experiment [4]; 107% in experiment [5]; 147% in experiment [6]. The growth is 93.8% in [7]; 97.3% in [8]; 117% in [9]; 109% in experiment [10]; 107% in experiment [11]; 97.9% in experiment [12]. The growth was 90.8% in experiment [13]; 107% in experiment [14]; 103% in [15]; 135% in experiment [16]; 102% in experiment [17]; 102% in experiment [18]. The growth is 98.4% in experiment [19] and 97.9% in experiment [20].

Take `Nc1nonc1-c1nc2ccccc2n1Cc1ccc(F)cc1`: the growth in experiment [1] is 80.7%; in [2], 10.6%; in experiment [3], 46.2%; in [4], 60%; in [5], 37.8%; in [6] it was 66.3%. Besides, the growth is 68.5% in experiment [7]; 49.9% in experiment [8]; 75.4% in experiment [9]; 28.2% in [10]; 30.4% in experiment [11]; 17.3% in [12]. In addition, the growth was 32.4% in experiment [13]; 63.8% in experiment [14]; 52.3% in [15]; 61.7% in experiment [16]; 56.8% in experiment [17]; 48.8% in [18]. The values for the growth in [19] and in [20] were 49.1% and 61.3%, respectively.

As to `N#Cc1nc(-c2ccc(Cl)cc2)cc(-c2ccc(Nc3nc(N4CCCCC4)nc(N4CCCCC4)n3)cc2)c1N`, the growth was 105% in experiment [1]; 105% in experiment [2]; 107% in [3]; 114% in experiment [4]; 115% in experiment [5]; 101% in experiment [6]. The growth in experiment [7] is 101%; in experiment [8] it was 103%; in experiment [9] it was 105%; in experiment [10], 104%; in experiment [11], 108%; in experiment [12] it was 113%. In addition, the growth in experiment [13] is 81.5%; in [14] it was 104%; in experiment [15] it was 102%; in experiment [16] it was 91.6%; in [17] it was 97.6%; in experiment [18], 106%. The growth in [19] was 95.8%.

For `Cc1ccc(NC(=O)c2nc(S(C)=O)oc2-c2ccc(F)cc2)cc1Nc1nccc(-c2cccnc2)n1` (configuration not stated), the growth is 79.4% in [1]; -16.7% (active) in [2]; 34.7% in experiment [3]; 39% in experiment [4]; 7.47% (active) in experiment [5]; 54.4% in experiment [6]. Further, the growth is 86.4% in [7]; 69.4% in [8]; 87.3% in experiment [9]; 55.2% in [10]; 0.45% (active) in experiment [11]; 1.98% (active) in experiment [12]. Also, the growth in experiment [13] was 95.6%; in [14] it was 74.2%; in [15], 39.2%; in experiment [16], 72.9%; in [17], 68.3%; in experiment [18], 65%. Moreover, the growth in experiment [19] is -72.1% (active); in [20], 76.5%.
